Composite z-score and z-score data for 5 molecules are collected here from PubChem BioAssay.

Active and inactive are the calls of the source.

The subject of assay [1] is PRMT1 (protein arginine N-methyltransferase 1). The assay can be described thus: PRMT1 binders on small-molecule microarrays, primary screen, biochemical, small-molecule microarray, 635 nm fluorescence (AID 1088).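 Note: binding of Prmt1 protein to compounds spotted on small-molecule microarray slides.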 The conditions noted are these: small-molecule microarray binding, higher = more signal.
Assay [2] can be described thus: yeast growth modulation, basal conditions, primary screen, YJM789 clinical isolate, OD600, 24 h (AID 1089).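 Note: growth of clinical yeast isolate S. cerevisiae YJM 789 seeded 1000 cells per well; test concentration not given here.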 To be noted: S. cerevisiae YJM789 growth, higher = more signal, called active from +8 up or from −8 down.
The nature of assay [3]: fission yeast growth modulation, primary screen, strain 972, OD600, 24 h, no modulator (AID 1090).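 Note: basal condition with compound alone and no growth modifier present; test concentration not given here.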 To be noted: S. pombe 972 growth, higher = more signal, called active from +8 up or from −8 down.
Assay [4] is described as follows: S. cerevisiae growth modulation with rapamycin, primary screen, strain BY4716, OD600, 96 h (AID 1091). Note: test concentration not given here. The conditions noted are these: higher = more signal, called active from +8 up or from −8 down.
Assay [5] addresses Torsin-1A-interacting protein 2 (Homo sapiens) (UniProt Q8NFQ8). The assay can be described thus: LULL1 binders on small-molecule microarray, primary screen, cell lysate, human LULL1 lysate, 635/667 nm fluorescence (AID 1092).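 Note: probe is lysate of COS7 cells overexpressing human LULL1; score merges per-feature 667 nm fluorescence with signal-to-noise.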 The conditions noted are these: hLULL1 lysate binding, 635 nm fluorescence, higher = more signal.
A short description of assay [6]: E. coli growth modulation, two-sided OD650, primary screen, E. coli filamentation project, strain DRC41, 24 h (AID 1093).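 Note: MC1000 strain lacking acrAB efflux and sulA so SOS filamentation is blocked; test concentration not given here.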 The conditions noted are these: OD650, 24 h, higher = more signal, called active from +8 up or from −8 down.
Assay [7] can be described thus: small-molecule microarray binders of probe aLefty2, primary screen, biochemical, biotinylated probe, 635/667 nm fluorescence (AID 1094).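 Note: score merges spot fluorescence near 667 nm with spot signal-to-noise ratio.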 The conditions noted are these: higher = more signal.
The subject of assay [8] is Noggin (protein binding on small-molecule microarray). The assay can be described thus: Noggin binders on small-molecule microarray, primary screen, biochemical, 635/667 nm fluorescence (AID 1095).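 Note: score merges 667 nm feature fluorescence with signal to noise over triplicate slides.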 The conditions noted are these: 635 nm fluorescence, higher = more signal.
Assay [9] concerns the target Neurogenic locus notch homolog protein 3 (Homo sapiens) (UniProt Q9UM47). The assay is described as follows: NOTCH3 binders on small-molecule microarray, primary screen, biochemical, 635/667 nm fluorescence (AID 1096). To be noted: NOTCH3 binding, 635 nm fluorescence, higher = more signal.
Assay [10] is described as follows: small-molecule microarray binders of probe aEGFR, primary screen, biochemical, biotinylated probe, 635/667 nm fluorescence (AID 1097).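 Note: probe is a biotinylated anti-EGFR antibody binding compounds printed on slides; score combines fluorescence near 667 nm and signal to noise of each spot.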 The conditions noted are these: higher = more signal.
For assay [11], the system named is Plasmodium falciparum Sir2 (PF13_0152, Sir2A). The assay is described as follows: pfSir2 binders on small-molecule microarrays, primary screen, biochemical, small-molecule microarray, 635 nm fluorescence (AID 1098).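 Note: score merges spot fluorescence intensity with its signal-to-noise ratio.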 To be noted: small-molecule microarray binding, fluorescence 635 nm; higher = more signal.
The nature of assay [12]: small-molecule microarray binders of probe aDKK1, primary screen, biochemical, biotinylated probe, 635/667 nm fluorescence (AID 1099).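 Note: score merges 667nm spot fluorescence with signal to noise across triplicate slides; reference of the scale not given here.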 The conditions noted are these: higher = more signal.
The nature of assay [13]: small-molecule microarray binders of probe aCHRDL2, primary screen, biochemical, biotinylated probe, 635/667 nm fluorescence (AID 1100). The conditions noted are these: higher = more signal.
Assay [14] can be described thus: splicing luciferase reporter signal modulators, primary screen, spliceosome inhibition project, cell-based, HEK293, splice +/- reporter (AID 1101).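 Note: HEK293 cells carrying a splicing-competent luciferase reporter gene; test concentration not given here.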 The conditions noted are these: luminescence, 24 h, higher = more signal, called active from +8 up or from −8 down.
Assay [15] has as its target Fibroblast growth factor 10 (Homo sapiens) (UniProt O15520). The assay can be described thus: FGF10 binders on small-molecule microarrays, primary screen, biochemical, small-molecule microarray, 635 nm fluorescence (AID 1102). The conditions noted are these: FGF10 binding, fluorescence 635 nm, higher = more signal.
Assay [16] relates to glycogen synthase kinase-3 (GSK3A per assay name; protocol says GSK3B). The assay is described as follows: GSK3 binders on small-molecule microarrays, primary screen, biochemical, small-molecule microarray, 635 nm fluorescence, GSK3A (AID 1103). Note: the record names both GSK3A and GSK3B. The conditions noted are these: small-molecule microarray binding, fluorescence 635 nm; higher = more signal.
The target in assay [17] is Epidermal growth factor receptor (Homo sapiens) (UniProt P00533). The assay is described as follows: EGFR binders on small-molecule microarrays, primary screen, biochemical, small-molecule microarray, 635 nm fluorescence (AID 1104).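 Note: score merges 667 nm emission intensity with spot signal to noise over triplicate slides.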 To be noted: EGFR binding, higher = more signal.
Assay [18] deals with Follistatin-related protein 3 (Homo sapiens) (UniProt O95633). The assay can be described thus: FSTL3 binders on small-molecule microarrays, primary screen, biochemical, small-molecule microarray, 635 nm fluorescence (AID 1105).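 Note: score merges emission near 667 nm and signal to noise per printed spot across three slides.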 To be noted: FSTL3 binding, higher = more signal.
In assay [19] the target is Dickkopf-related protein 1 (Homo sapiens) (UniProt O94907). The assay is described as follows: DKK1 binders on small-molecule microarrays, primary screen, biochemical, small-molecule microarray, 635 nm fluorescence scan (AID 1106).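 Note: score merges emission near 667 nm with signal to noise over three replicate slides.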 The conditions noted are these: DKK1 binding, higher = more signal.
The subject of assay [20] is Inhibin beta A chain (activin A). The assay can be described thus: INHBA (activin A) binders on microarrays, primary screen, biochemical, small-molecule microarray, 635 nm fluorescence scan (AID 1107).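 Note: mouse activin A protein probed at 4.33 µg/mL on printed slides; score merges bound-protein fluorescence near 667 nm with spot signal-to-noise.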 To be noted: small-molecule microarray binding, higher = more signal.

Sequence of Dickkopf-related protein 1 (Homo sapiens) (O94907 whole entry, looked up): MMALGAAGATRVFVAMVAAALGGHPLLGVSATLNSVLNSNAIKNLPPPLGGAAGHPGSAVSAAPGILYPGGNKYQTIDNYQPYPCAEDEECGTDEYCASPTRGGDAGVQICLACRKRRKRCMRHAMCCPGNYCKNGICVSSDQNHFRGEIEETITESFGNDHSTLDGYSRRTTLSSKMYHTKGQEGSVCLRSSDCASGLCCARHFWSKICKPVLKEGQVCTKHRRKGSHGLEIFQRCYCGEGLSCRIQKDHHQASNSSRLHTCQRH
Sequence of Epidermal growth factor receptor (Homo sapiens) (P00533 whole entry, looked up): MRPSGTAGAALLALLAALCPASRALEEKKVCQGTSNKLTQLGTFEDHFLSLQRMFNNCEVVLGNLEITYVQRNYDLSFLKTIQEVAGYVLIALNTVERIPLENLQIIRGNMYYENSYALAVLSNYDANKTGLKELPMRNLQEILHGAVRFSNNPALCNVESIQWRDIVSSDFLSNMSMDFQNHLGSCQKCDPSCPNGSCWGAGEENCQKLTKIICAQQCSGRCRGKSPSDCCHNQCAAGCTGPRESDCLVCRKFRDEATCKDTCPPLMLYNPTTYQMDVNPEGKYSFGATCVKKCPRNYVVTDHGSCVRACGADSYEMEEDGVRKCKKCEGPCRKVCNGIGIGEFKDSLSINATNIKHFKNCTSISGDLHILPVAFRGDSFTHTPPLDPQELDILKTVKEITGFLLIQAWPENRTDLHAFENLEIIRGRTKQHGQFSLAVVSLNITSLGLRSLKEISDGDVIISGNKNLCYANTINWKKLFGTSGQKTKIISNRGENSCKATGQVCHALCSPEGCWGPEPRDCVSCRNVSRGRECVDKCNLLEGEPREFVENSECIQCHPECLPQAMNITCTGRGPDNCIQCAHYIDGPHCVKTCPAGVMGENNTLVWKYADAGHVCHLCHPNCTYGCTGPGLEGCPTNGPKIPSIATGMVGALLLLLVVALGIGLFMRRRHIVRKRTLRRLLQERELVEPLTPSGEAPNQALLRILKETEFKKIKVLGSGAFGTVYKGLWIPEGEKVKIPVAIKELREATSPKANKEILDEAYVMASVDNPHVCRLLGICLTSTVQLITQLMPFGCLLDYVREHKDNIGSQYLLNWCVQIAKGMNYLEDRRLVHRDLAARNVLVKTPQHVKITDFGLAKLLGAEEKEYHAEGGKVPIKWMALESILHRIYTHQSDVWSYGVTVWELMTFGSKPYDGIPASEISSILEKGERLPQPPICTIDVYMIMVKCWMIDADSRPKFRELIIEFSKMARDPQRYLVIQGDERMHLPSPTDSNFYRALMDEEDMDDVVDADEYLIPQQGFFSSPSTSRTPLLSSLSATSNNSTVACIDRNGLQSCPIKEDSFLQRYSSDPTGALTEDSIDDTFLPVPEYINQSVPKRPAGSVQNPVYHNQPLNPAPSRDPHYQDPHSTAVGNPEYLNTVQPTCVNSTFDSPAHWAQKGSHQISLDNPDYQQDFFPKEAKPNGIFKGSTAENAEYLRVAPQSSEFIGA
Sequence of Torsin-1A-interacting protein 2 (Homo sapiens) (Q8NFQ8 whole entry, looked up): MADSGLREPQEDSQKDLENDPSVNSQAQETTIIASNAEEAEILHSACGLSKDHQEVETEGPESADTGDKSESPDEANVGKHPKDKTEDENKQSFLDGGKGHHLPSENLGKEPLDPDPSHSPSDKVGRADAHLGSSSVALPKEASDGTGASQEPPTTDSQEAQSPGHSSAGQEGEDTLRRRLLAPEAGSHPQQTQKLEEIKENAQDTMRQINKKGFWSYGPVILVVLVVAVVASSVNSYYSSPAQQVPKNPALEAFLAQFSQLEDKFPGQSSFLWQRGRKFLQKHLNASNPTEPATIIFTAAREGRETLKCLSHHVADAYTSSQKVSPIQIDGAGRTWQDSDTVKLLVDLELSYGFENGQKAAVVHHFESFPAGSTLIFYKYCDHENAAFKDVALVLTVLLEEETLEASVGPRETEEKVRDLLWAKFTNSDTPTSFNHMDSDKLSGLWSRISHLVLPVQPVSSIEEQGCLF
Sequence of Neurogenic locus notch homolog protein 3 (Homo sapiens) (Q9UM47 whole entry, looked up): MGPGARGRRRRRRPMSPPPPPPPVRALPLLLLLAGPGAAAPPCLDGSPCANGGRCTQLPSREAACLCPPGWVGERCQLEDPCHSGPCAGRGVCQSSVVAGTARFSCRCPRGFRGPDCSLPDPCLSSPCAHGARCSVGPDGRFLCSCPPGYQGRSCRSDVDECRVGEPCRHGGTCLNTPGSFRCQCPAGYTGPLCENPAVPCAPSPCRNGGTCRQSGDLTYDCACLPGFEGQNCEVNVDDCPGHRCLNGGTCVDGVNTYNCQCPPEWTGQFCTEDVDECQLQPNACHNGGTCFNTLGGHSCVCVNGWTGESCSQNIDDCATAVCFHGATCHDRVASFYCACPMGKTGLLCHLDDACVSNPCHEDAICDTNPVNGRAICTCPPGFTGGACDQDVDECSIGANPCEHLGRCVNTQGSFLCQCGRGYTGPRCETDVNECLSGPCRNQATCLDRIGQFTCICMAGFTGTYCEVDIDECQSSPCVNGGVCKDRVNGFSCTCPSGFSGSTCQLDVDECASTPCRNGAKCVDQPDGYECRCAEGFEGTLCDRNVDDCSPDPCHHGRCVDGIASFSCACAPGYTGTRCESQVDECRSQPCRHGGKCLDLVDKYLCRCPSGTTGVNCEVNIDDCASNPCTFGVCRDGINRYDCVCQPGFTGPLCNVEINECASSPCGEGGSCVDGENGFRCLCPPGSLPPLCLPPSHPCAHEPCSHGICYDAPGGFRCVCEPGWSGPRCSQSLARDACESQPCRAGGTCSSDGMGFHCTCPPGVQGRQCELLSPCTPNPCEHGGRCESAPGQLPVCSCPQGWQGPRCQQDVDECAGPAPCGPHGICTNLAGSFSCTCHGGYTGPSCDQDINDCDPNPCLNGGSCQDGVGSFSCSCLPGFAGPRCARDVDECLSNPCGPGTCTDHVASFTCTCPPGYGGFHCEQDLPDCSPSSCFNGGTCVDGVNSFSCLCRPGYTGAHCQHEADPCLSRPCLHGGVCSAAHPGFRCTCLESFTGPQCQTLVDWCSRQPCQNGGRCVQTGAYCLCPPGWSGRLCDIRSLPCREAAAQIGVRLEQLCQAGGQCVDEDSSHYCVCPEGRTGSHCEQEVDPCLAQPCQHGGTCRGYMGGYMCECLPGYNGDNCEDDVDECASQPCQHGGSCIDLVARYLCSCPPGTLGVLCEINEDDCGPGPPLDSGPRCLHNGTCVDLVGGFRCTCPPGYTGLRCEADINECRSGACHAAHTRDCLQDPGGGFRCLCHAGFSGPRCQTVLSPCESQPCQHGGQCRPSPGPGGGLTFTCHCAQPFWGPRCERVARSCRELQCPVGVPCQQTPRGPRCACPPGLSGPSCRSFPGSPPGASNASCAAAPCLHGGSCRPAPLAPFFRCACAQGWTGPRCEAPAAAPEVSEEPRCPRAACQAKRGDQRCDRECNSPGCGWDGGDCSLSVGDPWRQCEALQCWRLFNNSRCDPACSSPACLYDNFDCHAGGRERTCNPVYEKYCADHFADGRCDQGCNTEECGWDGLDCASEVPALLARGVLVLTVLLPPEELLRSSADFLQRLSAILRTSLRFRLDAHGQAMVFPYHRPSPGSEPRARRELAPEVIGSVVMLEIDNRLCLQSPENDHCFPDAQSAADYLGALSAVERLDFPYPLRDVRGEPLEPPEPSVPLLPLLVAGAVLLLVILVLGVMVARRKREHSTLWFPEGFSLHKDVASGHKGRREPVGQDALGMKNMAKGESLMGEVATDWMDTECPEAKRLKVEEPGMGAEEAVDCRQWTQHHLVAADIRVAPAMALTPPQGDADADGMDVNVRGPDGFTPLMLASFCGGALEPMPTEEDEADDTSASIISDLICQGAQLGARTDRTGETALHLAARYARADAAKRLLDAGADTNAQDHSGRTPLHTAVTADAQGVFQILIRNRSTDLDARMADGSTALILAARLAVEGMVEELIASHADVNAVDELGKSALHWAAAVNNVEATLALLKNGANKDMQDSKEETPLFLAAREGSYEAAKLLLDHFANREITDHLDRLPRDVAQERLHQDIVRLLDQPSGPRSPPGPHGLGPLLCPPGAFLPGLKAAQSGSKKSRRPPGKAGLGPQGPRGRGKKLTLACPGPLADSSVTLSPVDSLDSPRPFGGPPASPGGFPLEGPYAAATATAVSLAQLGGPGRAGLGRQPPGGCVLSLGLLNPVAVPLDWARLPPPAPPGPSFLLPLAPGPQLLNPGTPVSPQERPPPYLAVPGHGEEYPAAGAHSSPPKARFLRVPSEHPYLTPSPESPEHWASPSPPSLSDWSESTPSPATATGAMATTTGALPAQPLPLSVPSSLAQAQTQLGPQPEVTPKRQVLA
Sequence of Follistatin-related protein 3 (Homo sapiens) (O95633 whole entry, looked up): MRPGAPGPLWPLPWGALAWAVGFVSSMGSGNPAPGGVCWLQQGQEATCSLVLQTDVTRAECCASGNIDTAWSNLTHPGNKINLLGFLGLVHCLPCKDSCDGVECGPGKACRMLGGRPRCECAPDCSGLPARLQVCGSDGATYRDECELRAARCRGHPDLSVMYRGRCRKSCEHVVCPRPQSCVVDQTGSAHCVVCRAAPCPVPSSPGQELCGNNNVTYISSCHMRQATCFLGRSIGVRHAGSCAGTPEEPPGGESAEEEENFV
Sequence of Fibroblast growth factor 10 (Homo sapiens) (O15520 whole entry, looked up): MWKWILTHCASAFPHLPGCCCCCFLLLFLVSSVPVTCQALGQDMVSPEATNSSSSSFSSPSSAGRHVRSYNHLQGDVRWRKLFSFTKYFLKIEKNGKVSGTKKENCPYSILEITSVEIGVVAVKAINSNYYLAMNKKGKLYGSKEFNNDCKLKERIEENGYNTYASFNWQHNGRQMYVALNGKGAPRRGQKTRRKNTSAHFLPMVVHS

For the molecule `[N-]=[N+]=NCc1ccccc1C[C@@]1(C(=O)N2CCOCC2)N=C(c2ccc(OCCCO)cc2)O[C@@H]1c1ccccc1`, the composite z-score was 1.42 in assay [1]; 3.33 in [5]; 0.349 in assay [7]; -0.519 in [8]; 0.553 in [9]; 0.801 in assay [10]. The composite z-score in assay [11] turned out to be 0.511; in [12], 0.881; in [13], 1.18; in assay [15] it was 1.03; in assay [16] it was 1.28; in [17], 0.0805. Besides, the values for the composite z-score in [18], in assay [19] and in [20] were -0.14, -0.519 and 0.686, respectively. Moreover, the z-score is -1.11 (inactive) in assay [2]; -1.72 (inactive) in [3]; 33 (active) in [4]; 0.386 (inactive) in assay [6]; -0.691 (inactive) in [14].

As to `O=C1C2C=CC(C(O)c3ccccc3)N(Nc3ccccc3F)C2C(=O)N1c1ccccc1` (stereo not given), the composite z-score in assay [1] was 0.101; in assay [5], 2.61; in assay [7], -0.0381; in [8], -0.0199; in assay [9], 0.023; in assay [10], -0.067. The composite z-score is 0.797 in assay [11]; -0.168 in assay [12]; 0.24 in [13]; 0.311 in assay [15]; -0.178 in assay [16]; 0.223 in assay [17]. Further, the composite z-score in [18] came out at 0.341; in [19], 0.0646; in [20], 0.626. In addition, the z-score in [2] was 0.181 (inactive); in assay [3] it was 0.815 (inactive); in assay [4], 0.285 (inactive); in assay [6], -0.106 (inactive); in assay [14], -0.245 (inactive).

Take `COC(=O)[C@@]1(Cc2ccc(OC)cc2)[C@H]2c3cc(C(=O)N(C)C)n(C[C@H](O)CO)c3C[C@H]2CN1C(=O)c1ccccc1`: the composite z-score is 0.0724 in assay [1]; 2.92 in assay [5]; 0.955 in [7]; -0.826 in assay [8]; 1.05 in [9]; 0.269 in assay [10]. Also, the composite z-score in assay [11] is 1.43; in [12] it was 1.76; in [13] it was 1.62; in assay [15], 0.376; in [16], 0.0885; in assay [17] it was -0.107. Besides, the composite z-score in assay [18] is 0.472; in [19], -1.18; in assay [20] it was 1.39. Moreover, the z-score in assay [2] is 0.398 (inactive); in assay [3], 0.251 (inactive); in assay [4], 0.878 (inactive); in assay [6], -1.02 (inactive); in assay [14], -0.872 (inactive).

Regarding `O=C1O[C@H](c2ccccc2)[C@H](c2ccccc2)N2[C@H]1[C@@H](C(=O)Nc1nc3ccccc3s1)[C@]1(C(=O)Nc3ccc(C#CCCO)cc31)[C@H]2c1ccc(O)cc1`, the composite z-score in assay [1] worked out at 1.55; in assay [5], 2.39; in assay [7], 0.0769; in [8] it was 0.744; in assay [9], 1.13; in assay [10], 0.346. Moreover, the composite z-score in assay [11] is 0.915; in assay [12], 0.39; in [13], 0.673; in [15], 0.929; in assay [16], 0.88; in assay [17], 0.591. The composite z-score was 0.763 in [18], 0.198 in [19] and 0.635 in assay [20]. The z-score was 0.758 (inactive) in [2]; 0.936 (inactive) in [3]; 1.14 (inactive) in assay [4]; -0.672 (inactive) in assay [6]; -0.285 (inactive) in [14].

Take `CC(=O)NCCCC[C@@H]1NC(=O)[C@@H]2C[C@H](C(=O)NCCCC[N+](C)(C)C)[C@H](c3ccc(O)cc3)N2C1=O`: the composite z-score was 1.54 in [1]; 1.46 in assay [5]; -0.0774 in assay [7]; 1.36 in assay [8]; 1.09 in assay [9]; -0.0131 in assay [10]. Further, the composite z-score in assay [11] is 1.46; in assay [12], -0.151; in assay [13], -0.295; in assay [15], 1.33; in [16] it was 0.301; in assay [17], 0.753. Besides, the composite z-score is 1.47 in [18], 1.76 in assay [19] and -0.261 in [20]. For the same molecule, the z-score in assay [2] is 0.305 (inactive); in [3], -0.266 (inactive); in assay [4] it was -1.29 (inactive); in assay [6] it was 0.0855 (inactive); in assay [14], -1.47 (inactive).
